Rows were chosen to be rich in hits. Some 4.5% of all compounds tested hit in one or more screens of this group.
ZTA counter = counter-screen for EBNA-1 inhibitors: inhibitors of Epstein-Barr virus ZTA; 0.15% of 320,000 active; AID 2234; P03206; inhibition, % at 11 µM; ZTA-DNA binding, fluorescence polarization; in the data active means inhibition above about 33%
Target sequence (P03206 whole entry, looked up): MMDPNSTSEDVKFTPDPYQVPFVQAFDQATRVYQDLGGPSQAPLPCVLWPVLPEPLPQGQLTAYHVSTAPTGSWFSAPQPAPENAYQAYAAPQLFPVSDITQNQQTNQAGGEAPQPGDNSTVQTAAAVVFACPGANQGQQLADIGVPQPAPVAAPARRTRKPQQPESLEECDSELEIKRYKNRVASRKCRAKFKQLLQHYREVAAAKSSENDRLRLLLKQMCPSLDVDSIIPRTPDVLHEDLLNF
Rpn11 block = Rpn11 (PSMD14) deubiquitinase inhibitors, primary screen, biochemical, fluorescence polarization, uHTS; human 26S proteasome, Ub4-pepOG fluorescence polarization; 20S core pre-blocked with epoxomicin; inhibition, % at 20 µM; 26S proteasome non-ATPase regulatory subunit 14 (Homo sapiens), O00487; 0.59% of 360,000 active;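 active means inhibition at 20 µM, scaled to each plate's controls, above about 33%, limit read from the data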
Target sequence (O00487 whole entry, looked up): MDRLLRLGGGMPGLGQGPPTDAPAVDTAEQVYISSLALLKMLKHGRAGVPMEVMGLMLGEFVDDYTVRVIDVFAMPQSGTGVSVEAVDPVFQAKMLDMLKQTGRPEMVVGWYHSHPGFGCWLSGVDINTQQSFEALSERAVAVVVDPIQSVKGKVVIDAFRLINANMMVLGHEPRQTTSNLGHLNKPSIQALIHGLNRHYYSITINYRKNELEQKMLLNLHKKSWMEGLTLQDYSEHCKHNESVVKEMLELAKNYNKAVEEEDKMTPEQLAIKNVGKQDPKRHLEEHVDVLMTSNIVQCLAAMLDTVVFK
dFosB activator = activators of delta FosB homodimer, primary screen, biochemical, fluorescence polarization, TAMRA-CDK5 oligo, single point; activation, % at 25 µM; AID 493131, 2011; purified delta FosB; percent of positive-control signal above neutral wells; 0.99% of 340,000 active;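 active means mean activation above about 17%, with every replicate also reaching it, limit read from the data, passing the limit was not always enough; inconclusive means only one of the two conditions met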
NR3A LBD binder = binders of NR3A ligand-binding domain, primary screen, biophysical, differential scanning fluorimetry, uHTS. Glutamate receptor ionotropic, NMDA 3A (GRIN3A) ligand-binding domain. NR3A LBD differential scanning fluorimetry, Tm shift; 0% = protein alone, 100% = glycine-bound protein. Tm shift relative to glycine control, % at 25 µM. 2.5% of 340,000 active. AID 1259313, 2017;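 active means melting temperature shift of at least 10% of the positive control shift, at one fixed dose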
EBNA-1 inhibitor = EBNA-1 DNA-binding inhibitors, primary screen, biochemical, fluorescence polarization | 0.34% of 300,000 active | inhibition, % at 14.8 µM; in the data active means inhibition above about 28%
TPT1 inhibitor = Candida albicans TPT1 enzyme inhibitors, primary screen, biochemical, fluorescence polarization; tRNA 2'-phosphotransferase TPT1 (Candida albicans SC5314); 0.81% of 300,000 active; AID 1962, 2009; inhibition, % at 5 µM; recombinant caTPT1, FP RNA substrate dephosphorylation;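 active means inhibition above the mean of all tested compounds plus 3 SD, set per screening campaign, cut at about 24% in these data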;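 further: plate controls were DMSO alone for no effect and ferristatin control at 100 nM for full effect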
Active calls of the source: *; ? = inconclusive; . = no result shown.

SMILES | ZTA counter | Rpn11 block | dFosB activator | NR3A LBD binder | EBNA-1 inhibitor | TPT1 inhibitor
COc1ccc(Cl)cc1N(CC(=O)Nc1ccccc1C(=O)NCc1ccco1)S(C)(=O)=O | -10 | 3 | -1 | -4 | -11 | -4
COC(=O)c1sccc1NC(=O)CC1C(=O)NCCN1C(=O)Nc1ccc(C(F)(F)F)cc1 (stereo not given) | 2 | 3 | -17 | 0 | -2 | 2
O=C(Cn1cnc2ccccc2c1=O)Nc1nnc(C2CC2)s1 | -8 | 4 | 8 | 1 | -16 | 2
COc1ccc(NC(=S)Nc2cccc([N+](=O)[O-])c2)cc1 | 1 | 6 | -4 | 23* | 11 | 0
O=C(Cc1ccc(F)cc1)Nc1nnc(SCC(=O)NC2CCCC2)s1 | 3 | -2 | 5 | -1 | 4 | 2
S=C(NCc1ccco1)Nc1ccc(Cl)c(Cl)c1 | 19 | 4 | -16 | 11* | 9 | 3
Cc1cccc(OCC(=O)NC(=S)Nc2ccccc2N2CCOCC2)c1C | -2 | 3 | -5 | 16* | -2 | 2
Cc1ccc(CN2C(=O)c3ccccc3NC2c2cc(Br)ccc2O)cc1 (stereo not given) | -2 | 6 | -10 | 22* | 3 | -2
COc1ccccc1Nc1ccc(Nc2ccccc2OC)nn1 | 3 | 0 | -2 | 12* | -1 | 0
Cc1cc([N+](=O)[O-])c2[nH]c(C(=O)N/N=C/c3ccccc3C(=O)O)c(-c3ccccc3)c2c1 | . | 6 | -13 | 29* | . | .
O=C(COC(=O)c1cccc(NS(=O)(=O)c2ccc(F)c(F)c2)c1)NC(=O)NC1CCCCC1 | -15 | 3 | -10 | 23* | -1 | 2
CSCc1ccc(C(=O)Nc2ccc(C(N)=O)cc2)cc1 | -11 | 2 | -4 | 0 | 4 | 2
COc1cccc(C2C(C#N)=C(N)OC(C(C)(C)C)=C2C#N)c1 (stereo not given) | 1 | -5 | -15 | 6 | 2 | -4
Cc1cc(Nc2ccccc2)nc(NCc2ccccc2)n1 | 2 | -3 | 4 | -6 | 1 | -3
Cc1cc(C)nc(N2CCCC(C(=O)Nc3cccc(Cl)c3)C2)n1 (stereo not given) | 3 | 2 | -2 | -5 | 1 | 0
CCCC[N+](CC#Cc1ccccc1)(CCCC)CCCS(=O)(=O)[O-] | 6 | -8 | -6 | 1 | -5 | 1
COc1ccc([N+](=O)[O-])cc1NC(=S)NC(C)=O | -3 | -1 | 5 | -4 | 7 | -2
COc1ccc(N2C(=O)c3ccccc3NC2(C)C)cc1 | 2 | -6 | 2 | -109 | -1 | -2
CCC1=NN(C(=O)CCc2ccc3c(c2)OCO3)C(O)(C(F)(F)F)C1 (stereo not given) | -8 | 3 | 2 | -1 | -7 | -3
COc1ccc(OCCN2CCN(S(=O)(=O)c3ccccc3C(F)(F)F)CC2)cc1 | 0 | 5 | -3 | 3 | . | .
CC(C)=CCc1c(O)cc(O)c2c(=O)c3c(CC=C(C)C)c(O)ccc3oc12 | 12 | . | . | 26* | -7 | 3
CC(C)(C)c1ccc(S(=O)(=O)NCC(=O)Nc2ccc(-c3nc4ccccc4s3)cc2)cc1 | 22 | -1 | 8 | 7 | 4 | 3
O=C(CSc1nc2ncc(Br)cc2[nH]1)c1ccc([N+](=O)[O-])cc1 | -6 | 3 | 0 | -2 | -24 | -3
O=C(c1ccc(NS(=O)(=O)c2cccs2)cc1)N1CCOCC1 | -6 | -3 | -5 | 11* | 13 | -3
COc1ccc(CNC(=O)COC(=O)c2nc3nc(C)cc(C)n3n2)cc1 | -6 | 0 | 2 | 0 | . | .
SMILES | ZTA counter | Rpn11 block | dFosB activator | NR3A LBD binder | EBNA-1 inhibitor | TPT1 inhibitor
Cc1ccc(Oc2ccc(-c3nc(N)nc(N)n3)cc2)cc1C | 13 | 7 | 2 | 14* | 2 | -7
COc1ccc(NS(=O)(=O)c2cc(NC(=O)c3nc4nc(C)cc(C)n4n3)ccc2C)cc1 | 8 | -5 | -12 | 12* | 7 | 2
C#CCOCCOCCOCCNc1nc(N2CCN(C(=O)CCCCCCCCCCNC(=O)[C@H]([C@@H](C)CC)n3cc(CCCCCN)nn3)CC2)nc(N2CCN(C(=O)CCCCCCCCCCNC(=O)[C@H](CO)n3cc(CCCCCN)nn3)CC2)n1 | -2 | -12 | -247 | 28* | -15 | -2
CCNS(=O)(=O)c1ccc2nc(NC(=O)c3cccnc3)sc2c1 | 4 | 0 | -9 | 8 | 2 | 5
CN(C)S(=O)(=O)c1ccc2nnn(OCC(=O)NC34CC5CC(CC(C5)C3)C4)c2c1 | -6 | -3 | -5 | 12* | 6 | 2
COc1ccc(OC)c(S(=O)(=O)N2CCC(C(=O)NCCc3ccc(OC)c(OC)c3)CC2)c1 | 7 | 6 | -6 | 11* | 12 | 1
COc1ccc(CN2C(=O)c3cccnc3C2Nc2cc(Cl)c(OC)cc2OC)cc1 (stereo not given) | -10 | -7 | -14 | 1 | 1 | 15
C#CCn1c(=NC(=O)c2ccccc2[N+](=O)[O-])sc2cc(S(C)(=O)=O)ccc21 | 11 | -8 | 33* | 9 | 11 | 5
COc1ccc(Cn2c(C(C)C)nc3sc4ccccc4c(=O)c3c2=O)cc1 | -2 | -8 | -1 | -2 | 0 | 0
CC(=O)Nc1ccc(Nc2nc(-c3ccccc3)nc3ccccc23)cc1 | 9 | 1 | -9 | 12* | 5 | 2
CCCn1cc(NC(=O)c2cc(-c3ccccc3)on2)cn1 | -4 | -4 | -5 | -4 | 9 | 0
N#C/C(=N\Nc1cccc([N+](=O)[O-])c1)C(=O)c1ccc(Br)cc1 | 15 | 6 | -2 | 29* | 9 | 2
Cc1ccccc1NC(=O)CSc1ccc(-c2ccc(-n3cccn3)cc2)nn1 | 3 | -2 | -5 | 1 | -6 | 4
O=c1c(Cc2ccc(Cl)cc2Cl)c(O)ccn1Cc1ccc(Cl)cc1 | 3 | 1 | 0 | 22* | 2 | 1
O=C(NN=Cc1c[nH]c2ccccc12)NN=Cc1c[nH]c2ccccc12 | . | 4 | . | . | . | .
Cc1cccc(-n2ncc3c(Nc4ccc(F)cc4)ncnc32)c1 | -16 | 7 | -4 | 24* | -2 | -5
O=C(COC(=O)c1ccccc1Cl)Nc1ccc2[nH]c(=O)[nH]c2c1 | 19 | -1 | 2 | -1 | -1 | -4
CCOC(=O)C1=C(c2ccccc2)NC(=S)NC1c1cccc([N+](=O)[O-])c1 (stereo not given) | 2 | -8 | 2 | 14* | 2 | -1
COc1cccc(NC(=O)COC(=O)CCCc2c[nH]c3ccccc23)c1 | -15 | 2 | -8 | 4 | 4 | 0
COC(=O)c1ccc2[nH]c3cccc(/C(=C/c4ccccc4)c4ccccc4)c3c2c1 | 14 | -3 | 1 | 24* | 2 | -2
O=C(Nc1cccc(-c2nc3cccnc3s2)c1)c1ccco1 | -4 | 5 | -64 | -18 | -11 | -2
